In PubChem BioAssay AID1159580 (chemical genetic matrix, 2015):
The whole screen tested about 5,500 compounds, of which about 2,000 (36%) were called active. About 18% were inconclusive and are not listed. Rule as the data show it: active = normalized growth mostly below about 0.91 (no sharp cut-off); inconclusive = no clear call, values can overlap the other calls; inactive = mostly above about 0.92. Some of the results follow.

Assay: chemical genetic growth profiling, strain panel (AID 1159580);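 also: tested at 20 µM; growth read once vehicle control cultures reached saturation at 30 °C; 1 = growth at the plate median or of vehicle wells; lower values mean less growth of the strain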
Settings: growth OD

Measured: normalized growth

CN1CCC[C@@H]1CCO[C@](C)(c1ccccc1)c1ccc(Cl)cc1
active: S. cerevisiae deletion strains, locus YLR039C, strain RIC1, active compounds read low 1.41 [resistant] | S. cerevisiae deletion strains, locus YLR262C, strain YPT6, active compounds read low 1.46 [resistant] | S. cerevisiae deletion strains, locus YLR342W, strain FKS1, active compounds read low 0.893 | S. cerevisiae deletion strains, locus YLR418C, strain cdc73, active compounds read low 0.682 | S. cerevisiae deletion strains, locus YNL071W, strain lat1, active compounds read low 0.888 | S. cerevisiae deletion strains, locus YNL209W, strain ssb2, active compounds read low 0.877 | S. cerevisiae deletion strains, locus YNL248C, strain rpa49, active compounds read low 0.836 | S. cerevisiae deletion strains, locus YOL006C, strain TOP1, active compounds read low 0.417 | S. cerevisiae deletion strains, locus YOR270C, strain vph1, active compounds read low 0.616
inactive: S. cerevisiae deletion strains, locus YJR075W, strain HOC1, active compounds read low 0.92 | S. cerevisiae deletion strains, locus YKL009W, strain mrt4, active compounds read low 0.977 | S. cerevisiae deletion strains, locus YKL068W, active compounds read low 0.992 | S. cerevisiae deletion strains, locus YKL085W, strain MDH1 (second series), active compounds read low 0.995 | S. cerevisiae deletion strains, locus YKL085W, strain MDH1, active compounds read low 0.995 | S. cerevisiae deletion strains, locus YKL160W, strain elf1, active compounds read low 0.977 | S. cerevisiae deletion strains, locus YKL190W, strain CNB1, active compounds read low 0.977 | S. cerevisiae deletion strains, locus YKR001C, strain vps1, active compounds read low 1.02 | S. cerevisiae deletion strains, locus YKR026C, strain gcn3, active compounds read low 1.02 | S. cerevisiae deletion strains, locus YKR091W, strain srl3, active compounds read low 1 | S. cerevisiae deletion strains, locus YLL001W, strain dnm1, active compounds read low 0.946 | S. cerevisiae deletion strains, locus YLL026W, active compounds read low 0.988 | S. cerevisiae deletion strains, locus YLL041C, strain sdh2, active compounds read low 0.992 | S. cerevisiae deletion strains, locus YLR027C, strain aat2, active compounds read low 0.98 | S. cerevisiae deletion strains, locus YLR058C, strain SHM2, active compounds read low 0.994 | S. cerevisiae deletion strains, locus YLR102C, strain apc9, active compounds read low 0.997 | S. cerevisiae deletion strains, locus YLR113W, strain HOG1, active compounds read low 0.969 | S. cerevisiae deletion strains, locus YLR221C, strain rsa3, active compounds read low 0.932 | S. cerevisiae deletion strains, locus YLR258W, strain gsy2, active compounds read low 0.977 | S. cerevisiae deletion strains, locus YLR262C, strain YPT6 (second series), active compounds read low 1.07 | S. cerevisiae deletion strains, locus YLR268W, strain sec22, active compounds read low 0.929 | S. cerevisiae deletion strains, locus YLR320W, strain mms22, active compounds read low 0.878 | S. cerevisiae deletion strains, locus YLR330W, strain CHS5, active compounds read low 1.02 | S. cerevisiae deletion strains, locus YLR342W, strain FKS1 (second series), active compounds read low 0.834 | S. cerevisiae deletion strains, locus YLR357W, strain rsc2, active compounds read low 1.01 | S. cerevisiae deletion strains, locus YLR370C, strain arc18, active compounds read low 0.966 | S. cerevisiae deletion strains, locus YLR371W, strain rom2, active compounds read low 0.994 | S. cerevisiae deletion strains, locus YLR384C, strain iki3, active compounds read low 1.01 | S. cerevisiae deletion strains, locus YML016C, strain PPZ1, active compounds read low 1.02 | S. cerevisiae deletion strains, locus YML032C, strain rad52, active compounds read low 0.98 | S. cerevisiae deletion strains, locus YML120C, strain ndi1, active compounds read low 1 | S. cerevisiae deletion strains, locus YML124C, strain tub3, active compounds read low 0.994 | S. cerevisiae deletion strains, locus YMR058W, strain fet3, active compounds read low 0.953 | S. cerevisiae deletion strains, locus YMR078C, strain ctf18, active compounds read low 0.993 | S. cerevisiae deletion strains, locus YMR125W, strain sto1, active compounds read low 0.96 | S. cerevisiae deletion strains, locus YMR129W, active compounds read low 0.99 | S. cerevisiae deletion strains, locus YMR205C, strain PFK2, active compounds read low 0.955 | S. cerevisiae deletion strains, locus YMR223W, strain ubp8, active compounds read low 0.964 | S. cerevisiae deletion strains, locus YMR231W, strain pep5, active compounds read low 1.01 | S. cerevisiae deletion strains, locus YMR263W, strain SAP30, active compounds read low 0.976 | S. cerevisiae deletion strains, locus YMR307W, strain GAS1, active compounds read low 0.92 | S. cerevisiae deletion strains, locus YNL067W, strain RPL9B, active compounds read low 0.971 | S. cerevisiae deletion strains, locus YNL128W, strain TEP1, active compounds read low 0.898 | S. cerevisiae deletion strains, locus YNL153C, strain GIM3, active compounds read low 1 | S. cerevisiae deletion strains, locus YNL183C, strain NPR1, active compounds read low 0.918 | S. cerevisiae deletion strains, locus YNL233W, strain BNI4, active compounds read low 0.978 | S. cerevisiae deletion strains, locus YNL250W, strain rad50, active compounds read low 0.986 | S. cerevisiae deletion strains, locus YNL271C, strain bni1, active compounds read low 0.986 | S. cerevisiae deletion strains, locus YNL298W, strain CLA4, active compounds read low 0.988 | S. cerevisiae deletion strains, locus YNL307C, strain MCK1, active compounds read low 0.96 | S. cerevisiae deletion strains, locus YNL322C, strain KRE1 (second series), active compounds read low 1.02 | S. cerevisiae deletion strains, locus YNL322C, strain KRE1, active compounds read low 1.01 | S. cerevisiae deletion strains, locus YNR049C, strain mso1, active compounds read low 1.01 | S. cerevisiae deletion strains, locus YNR052C, strain pop2, active compounds read low 0.971 | S. cerevisiae deletion strains, locus YOL012C, strain htz1 0.791 | S. cerevisiae deletion strains, locus YOL147C, strain pex11, active compounds read low 0.999 | S. cerevisiae deletion strains, locus YOR001W, strain rrp6, active compounds read low 0.951 | S. cerevisiae deletion strains, locus YOR061W, strain CKA2, active compounds read low 1.01 | S. cerevisiae deletion strains, locus YOR069W, strain VPS5, active compounds read low 1 | S. cerevisiae deletion strains, locus YOR070C, strain gyp1, active compounds read low 0.974 | S. cerevisiae deletion strains, locus YOR080W, strain dia2, active compounds read low 0.994 | S. cerevisiae deletion strains, locus YOR083W, strain WHI5, active compounds read low 0.93 | S. cerevisiae deletion strains, locus YOR106W, strain vam3, active compounds read low 0.914 | S. cerevisiae deletion strains, locus YOR136W, strain idh2, active compounds read low 0.991 | S. cerevisiae deletion strains, locus YOR144C, strain elg1, active compounds read low 1 | S. cerevisiae deletion strains, locus YOR184W, strain ser1, active compounds read low 0.999 | S. cerevisiae deletion strains, locus YOR231W, strain MKK1, active compounds read low 0.991 | S. cerevisiae deletion strains, locus YOR265W, strain rbl2, active compounds read low 0.998 | S. cerevisiae deletion strains, locus YOR290C, strain snf2, active compounds read low 0.957 | S. cerevisiae deletion strains, locus YOR316C, strain cot1, active compounds read low 0.993 | S. cerevisiae deletion strains, locus YPL051W, strain arl3, active compounds read low 0.94 | S. cerevisiae deletion strains, locus YPL055C, strain LGE1, active compounds read low 0.782 | S. cerevisiae deletion strains, locus YPL078C, strain atp4, active compounds read low 0.916 | S. cerevisiae deletion strains, locus YPL106C, strain sse1, active compounds read low 1.02 | S. cerevisiae deletion strains, locus YPL240C, strain hsp82, active compounds read low 0.992 | S. cerevisiae deletion strains, locus YPL241C, strain CIN2, active compounds read low 0.999 | S. cerevisiae deletion strains, locus YPL256C, strain CLN2, active compounds read low 0.979 | S. cerevisiae deletion strains, locus YPR119W, strain clb2, active compounds read low 0.998 | S. cerevisiae deletion strains, locus YPR141C, strain kar3, active compounds read low 0.997 | S. cerevisiae deletion strains, locus YPR163C, strain tif3, active compounds read low 0.975 | S. cerevisiae deletion strains, locus YPR167C, strain met16, active compounds read low 0.991 | S. cerevisiae deletion strains, strain wtn01, active compounds read low 0.959 | S. cerevisiae strains, strain wild type, active compounds read low 0.99
